Measured values: PubChem BioAssay (EPA / NIEHS)
The source made the active and inactive calls. Rule for the calls: active = hit-call score of the fitted dose curve at least 0.9, where 1 is the maximum; inactive = score below 0.9.

Experiments:
[1] = read-out: Monokine induced gamma interferon (MIG), CXCL9 (gene 4283); test: BSK_BE3C_MIG: BioMAP Diversity Plus: BE3C Assay for Monokine induced gamma interferon (MIG) Biomarker Activity (AID 2283035); details: primary human bronchial epithelial cells; actives raise or lower the signal
Summary of the method: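 hu bronchial epithelial 1° cells, 24 h cpd; MIG by ELISA; bidirectional fit, DMSO = baseline.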

[2] = read-out: Transforming growth factor beta 1 (TGFb1), TGFB1 (gene 7040); test: BSK_BE3C_TGFb1: BioMAP Diversity Plus: BE3C Assay for Transforming growth factor beta 1 (TGFb1) Biomarker Activity (AID 2283036); details: primary human bronchial epithelial cells; actives raise or lower the signal
Summary of the method: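 TGF-b1 measured via ELISA, 24 h after chemical dosing of human bronchial epithelial cells (BE3C). Overt cytotoxicity assessed in parallel by SRB (0.1%, TCA-fixed, 560 nm); analysis bidirectional relative to DMSO.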

[3] = read-out: Plasminogen activator inhibitor-1 (PAI1), SERPINE1 (gene 5054); test: BSK_BE3C_PAI1: BioMAP Diversity Plus: BE3C Assay for Plasminogen activator inhibitor-1 (PAI1) Biomarker Activity (AID 2283037); details: primary human bronchial epithelial cells; actives raise or lower the signal
Summary of the method: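 In this multiplexed primary-cell system, bronchial epithelial cells receive test chemical and are sampled at 24 h. PAI-1 is read by ELISA, with DMSO serving as negative control for bidirectional fitting.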

[4] = read-out: Urokinase-type plasminogen activator receptor (uPAR), PLAUR (gene 5329); test: BSK_BE3C_uPAR: BioMAP Diversity Plus: BE3C Assay for Urokinase-type plasminogen activator receptor (uPAR) Biomarker Activity (AID 2283039); details: primary human bronchial epithelial cells; actives raise or lower the signal
Summary of the method: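 Chemically treated human bronchial epithelial cells (lung primary) are assayed for uPAR by ELISA after 24 h, with data fitted in both directions using DMSO as negative control.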

[5] = read-out: Interleukin-6 (IL6), IL6 (gene 3569); test: BSK_CASM3C_IL6: BioMAP Diversity Plus: CASM3C Assay for Interleukin-6 (IL6) Biomarker Activity for (AID 2283040); details: primary human coronary artery smooth muscle cells; actives raise or lower the signal
[6] = read-out: Tissue plasminogen activator (tPA), PLAT (gene 5327); test: BSK_BE3C_tPA: BioMAP Diversity Plus: BE3C Assay for Tissue plasminogen activator (tPA) Biomarker Activity (AID 2283041); details: primary human bronchial epithelial cells; actives raise or lower the signal
Summary of the method: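 Using human lung primary bronchial epithelial cells, tPA was measured by ELISA 24 h after dosing; data fitted relative to DMSO.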

[7] = read-out: Interleukin-8 (IL8), CXCL8 (gene 3576); test: BSK_CASM3C_IL8: BioMAP Diversity Plus: CASM3C Assay for Interleukin-8 (IL8) Biomarker Activity (AID 2283042); details: primary human coronary artery smooth muscle cells; actives raise or lower the signal;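 note: IL-8 protein level quantified by ELISA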
[8] = read-out: Human Leukocyte Antigen - DR isotype (HLADR), HLA-DRA (gene 3122); test: BSK_CASM3C_HLADR: BioMAP Diversity Plus: CASM3C Assay for Human Leukocyte Antigen - DR isotype (HLADR) Biomarker Activity (AID 2283043); details: primary human coronary artery smooth muscle cells; actives raise or lower the signal;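 note: cell-surface HLA-DR protein level quantified by ELISA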
[9] = read-out: Macrophage colony-stimulating factor (MCSF), CSF1 (gene 1435); test: BSK_CASM3C_MCSF: BioMAP Diversity Plus: CASM3C Assay for Macrophage colony-stimulating factor (MCSF) Biomarker Activity (AID 2283044); details: primary human coronary artery smooth muscle cells; actives raise or lower the signal;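 note: M-CSF protein amount quantified by ELISA after 24 h exposure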
[10] = read-out: Low-density lipoprotein receptor (LDLR), LDLR (gene 3949); test: BSK_CASM3C_LDLR: BioMAP Diversity Plus: CASM3C Assay for Low-density lipoprotein receptor (LDLR) Biomarker Activity (AID 2283045); details: primary human coronary artery smooth muscle cells; actives raise or lower the signal;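 note: LDLR protein level on the cell surface quantified by ELISA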
[11] = read-out: Monocyte Chemoattractant Protein-1 (MCP1), CCL2 (gene 6347); test: BSK_CASM3C_MCP1: BioMAP Diversity Plus: CASM3C Assay for Monocyte Chemoattractant Protein-1 (MCP1) Biomarker Activity (AID 2283046); details: primary human coronary artery smooth muscle cells; actives raise or lower the signal;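 note: MCP-1 level quantified by ELISA 24 h after dosing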
[12] = BSK_CASM3C_Proliferation: Cell Proliferation Assessment in the BioMAP Diversity Plus: CASM3C Assay (AID 2283047); details: primary human coronary artery smooth muscle cells;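 note: sulforhodamine B total protein stain as relative cell number at 560 nm; sub-confluent cells exposed 48 h before staining; fitted both ways against DMSO so gain or loss of cell number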
[13] = read-out: Monokine induced gamma interferon (MIG), CXCL9 (gene 4283); test: BSK_CASM3C_MIG: BioMAP Diversity Plus: CASM3C Assay for Monokine induced gamma interferon (MIG) Biomarker Activity (AID 2283048); details: primary human coronary artery smooth muscle cells; actives raise or lower the signal;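 note: MIG protein level measured by ELISA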
[14] = read-out: serum amyloid A (SAA), SAA1 (gene 6288); test: BSK_CASM3C_SAA: BioMAP Diversity Plus: CASM3C Assay for serum amyloid A (SAA) Biomarker Activity (AID 2283049); details: primary human coronary artery smooth muscle cells; actives raise or lower the signal;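 note: SAA protein level quantified by ELISA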
[15] = BSK_CASM3C_SRB: Viability Assessment in the BioMAP Diversity Plus: CASM3C Assay (AID 2283050); details: primary human coronary artery smooth muscle cells;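 note: total protein by SRB staining as cytotoxicity measure in parallel cultures; cells exposed to compound for 24 h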
[16] = read-out: Thrombomodulin, THBD (gene 7056); test: BSK_CASM3C_Thrombomodulin: BioMAP Diversity Plus: CASM3C Assay for Thrombomodulin Biomarker Activity (AID 2283051); details: primary human coronary artery smooth muscle cells; actives raise or lower the signal;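 note: thrombomodulin protein level measured by ELISA 24 h after dosing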
[17] = read-out: Tissue Factor, F3 (gene 2152); test: BSK_CASM3C_TissueFactor: BioMAP Diversity Plus: CASM3C Assay for Tissue Factor Biomarker Activity (AID 2283052); details: primary human coronary artery smooth muscle cells; actives raise or lower the signal;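 note: cell surface tissue factor protein level read by ELISA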
[18] = read-out: Interferon-gamma inducible Protein 10 (IP10), CXCL10 (gene 3627); test: BSK_hDFCGF_IP10: BioMAP Diversity Plus: hDFCGF Assay for Interferon-gamma inducible Protein 10 (IP10) Biomarker Activity (AID 2283053); details: primary human foreskin fibroblasts; actives raise or lower the signal
Summary of the method: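 Chemical-treated human skin fibroblasts (primary) were sampled at 24 h for IP-10 by ELISA. Both increases and decreases relative to DMSO were scored.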

[19] = read-out: Urokinase-type plasminogen activator receptor (uPAR), PLAUR (gene 5329); test: BSK_CASM3C_uPAR: BioMAP Diversity Plus: CASM3C Assay for Urokinase-type plasminogen activator receptor (uPAR) Biomarker Activity (AID 2283054); details: primary human coronary artery smooth muscle cells; actives raise or lower the signal;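 note: cell-surface uPAR protein level quantified by ELISA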
[20] = read-out: urokinase plasminogen activator (uPA), PLAU (gene 5328); test: BSK_BE3C_uPA: BioMAP Diversity Plus: BE3C Assay for urokinase plasminogen activator (uPA) Biomarker Activity (AID 2283038); details: primary human bronchial epithelial cells; actives raise or lower the signal
Summary of the method: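 Bronchial epithelial cells (human, primary); chemical 24 h; uPA by ELISA; bidirectional fit vs DMSO. SRB (0.1%, after 10% TCA fixation, 560 nm) in parallel cultures for cytotoxicity.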

Measured: AC50

CC(C)CCCCCCCOC(=O)CCCCC(=O)OCCCCCCCC(C)C
inactive: [1] | [2] | [3] | [4] | [5] | [6] | [7] | [8] | [9] | [10] | [11] | [12] | [13] | [14] | [15] | [16] | [17] | [18] | [19]

CC(C)CCCCCCOC(=O)c1ccc(C(=O)OCCCCCCC(C)C)c(C(=O)OCCCCCCC(C)C)c1
inactive: [1] | [2] | [3] | [4] | [5] | [6] | [7] | [8] | [9] | [10] | [11] | [12] | [13] | [14] | [15] | [16] | [17] | [18] | [19]

CCOC(=O)CC(CC(=O)OCC)(OC(C)=O)C(=O)OCC
inactive: [1] | [2] | [3] | [4] | [5] | [6] | [7] | [8] | [9] | [10] | [11] | [12] | [13] | [14] | [15] | [16] | [17] | [18] | [19]

CC[C@H]1CC[C@H](NCc2cc3c(cc2OC)[C@H]2C[C@H]2C(=O)N3C)[C@H](c2ccccc2)N1
inactive: [1] | [2] | [3] | [4] | [5] | [6] | [7] | [8] | [9] | [10] | [11] | [13] | [14] | [15] | [16] | [17] | [18] | [19]
active: [12] 7.17 µM

Fc1ccccc1[C@@H](F)COC1CCC(Nc2ncnc3[nH]ncc23)CC1 (some centres undefined)
inactive: [1] | [2] | [3] | [20] | [5] | [6] | [7] | [9] | [10] | [11] | [13] | [14] | [15] | [16] | [17] | [18]
active: [8] 6.88 µM | [12] 29.2 µM | [19] 9.15 µM

COc1ccc(/C=C/S(=O)(=O)NC(=O)c2ccc(C)cc2Cl)cc1
active: [12] 18.9 µM
inactive: [1] | [2] | [3] | [4] | [5] | [6] | [7] | [8] | [9] | [10] | [11] | [13] | [14] | [15] | [16] | [17] | [18] | [19]

CCCCCCc1ccc(O)cc1O
inactive: [5] | [7] | [8] | [9] | [11] | [13] | [14] | [15] | [17] | [19]
active: [1] 30.9 µM | [2] 24.6 µM | [3] 31.6 µM | [4] 34.1 µM | [6] 13.2 µM | [10] 11.9 µM | [12] 32.6 µM | [16] 4.48 µM | [18] 29.8 µM

COc1cccc(-c2ccc(/C=C\CN3CCCCCC3)cc2Cl)c1
inactive: [3] | [5] | [7] | [11] | [13] | [16] | [17]
active: [1] 32.7 µM | [2] 25.8 µM | [20] 23.6 µM | [6] 29.2 µM | [8] 29.5 µM | [9] 29.4 µM | [10] 4.74 µM | [12] 29.8 µM | [14] 32 µM | [15] 25 µM | [18] 27.3 µM | [19] 25.9 µM

O=C(O)CC(O)C(=O)O (centres undefined)
inactive: [1] | [2] | [3] | [20] | [5] | [6] | [7] | [8] | [9] | [10] | [11] | [12] | [13] | [14] | [15] | [16] | [17] | [18] | [19]

CCOC(=O)COc1ccc2c(c1)CC(NCC(O)c1cccc(Cl)c1)CC2 (centres undefined)
inactive: [1] | [3] | [5] | [6] | [7] | [8] | [9] | [10] | [11] | [13] | [14] | [15] | [16] | [17] | [19]
active: [2] 29 µM | [12] 27.2 µM | [18] 26.3 µM

CCN(C(=O)c1cc(C)cc(OC[C@H](C)Nc2ccncc2)c1)C(C)C
inactive: [1] | [2] | [3] | [5] | [6] | [7] | [8] | [9] | [10] | [11] | [12] | [13] | [14] | [15] | [16] | [17] | [18] | [19]

COC(=O)c1c(Cl)c(Cl)c(C(=O)OC)c(Cl)c1Cl
inactive: [1] | [2] | [3] | [5] | [6] | [7] | [8] | [9] | [10] | [11] | [12] | [13] | [14] | [15] | [16] | [17] | [18] | [19]

COC(=O)c1ccccc1O
inactive: [1] | [2] | [3] | [4] | [5] | [6] | [7] | [8] | [9] | [10] | [11] | [12] | [13] | [14] | [15] | [16] | [17] | [18] | [19]
